# Pf growth 48h = P. falciparum growth inhibition at 48 hours (one generation) | P. falciparum luciferase growth in erythrocytes, 48 h | Potency, µM (doses to about 28.7 µM), usual class: inhibitors | hit rate 5.9% among 310,000 | AID 504832
#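 Parasite viability was followed by luminescence of a genomically integrated firefly luciferase. Cultures held 0.1% parasitemia at 2% hematocrit (final), incubated under 5% CO2 at 37 C.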
# Shiga toxin inh = blocks Shiga toxin action in Vero cells | hit rate 9.2% among 290,000 | inhibition, % at 38.7 µM | Vero cells, Shiga toxin protein synthesis inhibition reporter; in the data active = inhibition mostly above about 28%, no sharp cut-off; inactive = mostly below about 43%
# CHX counter = counter-screen for Shiga toxin inhibitors: cycloheximide protein synthesis inhibition | cell reporter, cycloheximide protein synthesis inhibition counterscreen | max response, % | hit rate 12% among 300,000 | AID 2314; in the data active = max response mostly above about 13%, no sharp cut-off; inactive = mostly below about 14%; note: read at 38.3 µM for the half of the compounds with a filed dose
# Marburg entry inh = Marburg virus entry inhibition | Potency, µM (top dose mostly 37.8 µM), hits mostly inhibitors | hit rate 1.8% among 300,000 | Marburg virus pseudotyped entry inhibition, cell reporter; calls by dose curve; tested in HEK293 cells
# Pf growth 96h = P. falciparum growth inhibition at 96 hours; P. falciparum luciferase reporter growth, 96 h; AID 504834; hit rate 6.9% among 320,000; Potency, µM (highest dose often 28.7 µM), most hits filed as inhibitors
#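 Parasite growth measured via integrated firefly luciferase reporter in P. falciparum. Infected erythrocytes at 2% hematocrit, 0.05% parasitemia final were treated 96 hours at 37 C under 5% CO2, and luminescence was read.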
# LASV entry inh = inhibitors of Lassa virus binding or cell entry; Lassa virus pseudotype entry inhibition, cell reporter; Potency, µM (doses to about 37.9 µM), actives largely listed as inhibitors; hit rate 1.2% among 300,000; AID 540256; calls by dose curve; tested in HEK293 cells; note: nearly all actives have a fitted effect of over 50% in size
# A number is an active result; 0 = inactive; ? = inconclusive; - = no result shown. The list is not random: actives were taken first. Their share in the collection is about 19%. Unless noted, calls come from the whole dose curve; as a rule, active = well fitted inhibition curve with a large enough effect; inconclusive = small, poorly fitted or top-dose-only effect, or another doubt; inactive = no such curve, though single readings can be large or run the other way.
SMILES,Pf growth 48h,Shiga toxin inh,CHX counter,Marburg entry inh,Pf growth 96h,LASV entry inh
O=C(NCCCN1CCN(c2cccc(Cl)c2)CC1)c1nc(-c2ccncc2)no1,6.6µM,0,0,?,0,0
COc1ccc(Br)c(-c2nnc(CS(=O)(=O)c3ccccc3)o2)c1,0,89,36,?,0,?
CCn1c(SCc2ccc(C(=O)Nc3nccs3)cc2)nnc1-c1ccc(NC(C)=O)cc1,?,0,0,0,13µM,0
COc1ccc(O)c(-c2cc(C(F)(F)C(F)F)nc(-c3ccccc3)n2)c1,13µM,0,0,0,2.9µM,0
N#CC1=C(N)Oc2c(c(=O)sc3ccccc23)C1c1ccncc1 (centres undefined),0,0,20,?,0,0
O=C(CSc1ncnc2nc[nH]c12)N1CCN(c2ccc(Cl)cc2)CC1,?,0,0,?,0,?
COCC1CCN(C(=O)CC2C(=O)NCCN2Cc2cccc(Oc3ccccc3)c2)CC1 (centres undefined),15µM,0,0,-,0,-
Cc1ccc2oc(-c3cc(NC(=O)c4ccco4)ccc3Cl)nc2c1,-,-,-,-,-,0
CC(CN1CCOCC1)OC(=O)Cc1ccc(Cl)cc1 (centres undefined),0,0,0,0,?,0
Brc1ccc(Oc2ncc(CN3CCN(c4ccccc4)CC3)s2)cc1,-,0,0,?,?,?
CN(C(=O)c1sc2nc(N3CCCC3)c3c(c2c1N)CC(C)(C)OC3)c1ccccc1,?,0,0,-,?,-
CCN1CCN(c2ccc(S(=O)(=O)N3CCCCC3)cc2NC(=O)Cc2c(F)cccc2Cl)CC1,?,0,0,?,13.1µM,0
O=C(O)c1c(-c2ccccc2)oc2ccc(O)cc12,0,0,0,-,0,-
Cc1ccc(-c2cc(C(=O)NC3=NCCS3)c3cc(Br)ccc3n2)o1,9.28µM,0,0,0,0,-
O=C(Nc1ccc2nc(C3CC3)n(Cc3ccc(F)cc3)c(=O)c2c1)c1ccco1,1.9µM,0,0,0,-,?
O=C(COc1ccccc1)NCC(c1ccc(Cl)cc1)N1CCCCC1 (centres undefined),-,-,-,?,-,0
CC(=O)n1cc([C@H]2C=C(C(=O)NCc3ccccc3)O[C@@H](OCc3ccc(CO)cc3)C2)c2ccccc21,?,0,0,-,2.08µM,-
CCOc1ccc(-c2nc3ccccc3c(=O)o2)cc1,0,0,15,?,0,?
O=C(CCC1CCCC1)NC1CCCCC1,-,65,18,?,0,0
Cc1ccc2nc(Nc3ncc4c(n3)CCCC4=O)nc(C)c2c1,0,0,0,-,?,-
COc1ccccc1-n1c(C)cc(C=O)c1C,-,0,0,0,?,0
Nc1nc2ccccc2n1CCOc1ccccc1Cl,?,0,0,11µM,0,0
Cc1cccc(C)c1OCCn1nnc2ccccc21,0,0,0,0,?,0
CC1CC(C(F)(F)F)n2nc(C(=O)O)cc2N1 (centres undefined),0,0,0,0,-,0
COC(=O)c1ccccc1NC(=O)c1cc2nc(-c3ccccc3)cc(-c3ccccc3)n2n1,-,-,-,0,-,0
SMILES,Pf growth 48h,Shiga toxin inh,CHX counter,Marburg entry inh,Pf growth 96h,LASV entry inh
N#Cc1ccc(OCC(O)CS(=O)(=O)c2ccccc2)cc1 (centres undefined),0,0,0,0,0,?
COc1ccc(CC2SC(=Nc3ccc(F)cc3)NC2=O)cc1 (centres undefined),2.9µM,0,0,0,0,4.5µM
Cc1cccc(OCC(O)Cn2c(=N)n(Cc3ccccc3)c3ccccc32)c1 (centres undefined),5.9µM,0,0,-,5.2µM,-
Cc1ccc(OC(=O)C23CC4CC(CC(C4)C2)C3)c(C)n1,0,0,0,0,0,0
Cc1ccc(/C=N/NC(=O)c2c[nH]c3ccccc23)o1,-,72,20,0,?,0
Cc1ccc(-c2nc(CN3CCCCC3)cc(CN3CCCCC3)c2O)cc1,0.828µM,0,0,?,?,0
O=C(Nc1ccc2[nH]c(=O)[nH]c2c1)c1ccc([N+](=O)[O-])o1,?,-,-,-,12µM,-
O=c1[nH]c2cc3c(cc2cc1C(c1nnnn1C1CCCC1)N1CCSCC1)OCCO3 (centres undefined),0,0,0,?,0,0
O=C(NCCCN1CCOCC1)c1ccc2c(c1)N(Cc1cccc(Cl)c1)C(=O)c1ccccc1S2=O (centres undefined),12µM,0,0,-,0,-
O=C(NCc1ccccc1)c1n[nH]nc1-c1ccccc1O,0,0,18,?,0,0
CCOC(=O)c1ccc(N2CCOCC2)c(NC(=O)c2c(-c3ccccc3)noc2C)c1,13µM,0,0,1.8µM,?,?
CCC(=O)Nc1ccc(N2CCOCC2)c(S(=O)(=O)Nc2ccc(OC)cc2)c1,0,0,0,0,0,0
COc1ccc2oc(=O)c(C(=O)Nc3ccccc3C)cc2c1,0,-,34,-,0,-
COc1ccc(NS(=O)(=O)c2cccc(C(=O)NCC(c3ccccc3OC)N3CCCC3)c2)cc1 (centres undefined),10.4µM,-,-,?,?,0
O=c1oc2ccccc2cc1-c1ccccc1,0,0,30,-,0,-
O=C(CNC(=S)N(Cc1ccccc1)Cc1cccs1)NCc1ccc(F)cc1,?,0,0,?,?,?
CCC(CO)n1c(SCc2cc(=O)oc3cc(C)ccc23)nc2ccccc2c1=O (centres undefined),0,0,0,0,-,0
CN(C)c1ccc(C(CNC(=O)c2ccc(-c3ccccc3)cc2)N2CCOCC2)cc1 (centres undefined),13µM,-,-,-,?,-
COc1cc(/C=N/N=C2\CC3CCC2(C)C3(C)C)ccc1O (centres undefined),0,0,0,0,?,0
Fc1cccc(Cn2cc(C(=S)N3CCOCC3)c3ccccc32)c1,?,0,0,0,0,0
CCOc1ccc(N2C(=O)C3CCCN3C2=S)cc1 (centres undefined),?,-,-,-,0,-
CC(=O)N1c2ccc(Cl)cc2C2OCCC2C1c1ccco1 (centres undefined),?,0,0,0,?,0
Cc1c(C(=O)N2CCOCC2)sc(NC(=O)CCl)c1C#N,2.1µM,0,0,?,0,0
CC(Cl)C(=O)NC(=O)NC12CC3CC(CC(C3)C1)C2 (centres undefined),?,0,0,0,13µM,0
COc1ccc(-c2nnc(SCC(=O)Nc3cc(C)on3)o2)cc1,0,44,33,0,?,?
O=C(Nc1ccccc1)ON=C1CCCC1,8.3µM,0,23,0,?,0
Cc1ccc(COc2ccc(Br)cc2/C=N/O)cc1,0,0,31,?,0,?
CCCCCCOc1ccc(/C(C)=N/NC2=NCCN2)cc1,?,0,0,-,0,-

# From PubChem
